High-throughput results from PubChem.
Shown are actives, neighbours in structure and some others; about 8% of the full set was active somewhere.
HCV inhibitor – HCV inhibition | Potency, µM (highest dose often 41.8 µM), without a hit: at the top dose activity change, negative = inhibition, usual class: inhibitors | Huh7.5.1 HCVcc-Cre infection, luciferase reporter, 44 h | 3.4% of 340,000 active | AID 651820; active = well fitted inhibition curve with a large enough effect; inconclusive = small, poorly fitted or top-dose-only effect, or another doubt; inactive = no such curve, though single readings can be large or run the other way; also: potency is read from the fitted curve at half-maximal effect; % is scaled to controls: 0 for no effect and ±100 for the full control effect
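Cells (1,000/well) were plated 4 h before compound, then infected with HCVcc-Cre virus (~0.5 moi). After 44 h further culture, infection was read as luciferase luminescence following a 15 min substrate incubation at room temperature.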
HCMV inh – inhibitors of human cytomegalovirus; activity change, negative = inhibition, % at 57.5 µM; 4.5% of 410,000 active; HFF cells, HCMV-luciferase reporter, 72 h; hits give low values; in the data active = activity change below about -60%; inconclusive = no clear call, values can overlap the other calls; inactive = above about -39%; also: % is scaled to controls: 0 for no effect and ±100 for the full control effect
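Two-dose cell screen: HFF monolayers treated with compounds and infected with luciferase-expressing HCMV at 1 PFU/cell, 72 h at 37C, then lysed for luciferase measurement.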
FMDV antiviral – foot and mouth disease virus antiviral activity; Potency, µM (series often up to 57.9 µM), without a hit: top-dose activity change, negative = inhibition, usual class: inhibitors; FMDV antiviral cell-based qHTS; 1.2% of 410,000 active; calls by dose curve; tested in HEK293T cells; also: read-out not given here; potency is read from the fitted curve at half-maximal effect; % is scaled to controls: 0 for no effect and ±100 for the full control effect; nearly all actives have a fitted effect of over 45% in size
Lassa entry inh – Lassa virus entry inhibition; AID 540256; 1.2% of 300,000 active; Lassa virus pseudotype entry inhibition, cell reporter; Potency, µM (doses to about 37.9 µM), inactives show at the highest dose activity change, negative = inhibition, most hits filed as inhibitors; calls by dose curve; tested in HEK293 cells; also: potency is read from the fitted curve at half-maximal effect; % is scaled to controls: 0 for no effect and ±100 for the full control effect; nearly all actives have a fitted effect of over 50% in size
MARV entry inh – inhibitors of Marburg virus binding or cell entry; 1.8% of 300,000 active; Marburg virus pseudotyped entry inhibition, cell reporter; Potency, µM (top dose mostly 37.8 µM), for the others: at the highest dose activity change, negative = inhibition, most hits filed as inhibitors; calls by dose curve; tested in HEK293 cells; also: potency is read from the fitted curve at half-maximal effect; % is scaled to controls: 0 for no effect and ±100 for the full control effect
SARS PLP yeast – SARS-CoV PLP inhibition in yeast | S. cerevisiae expressing SARS-CoV PLpro, growth rescue | Potency, µM (highest dose often 32.9 µM), for inactives: at the highest dose activity, positive = growth rescue, actives largely listed as activators | 0.19% of 330,000 active | AID 485353; calls by dose curve; also: potency is read from the fitted curve at half-maximal effect; 0% is about no effect; nearly all actives have a fitted effect of over 55% in size
The depositor's hits bear a star; ? = inconclusive; · = no result given; ! = repeats disagree; [ ] = another dose, or the depositor's remark.

SMILES	HCV inhibitor	HCMV inh	FMDV antiviral	Lassa entry inh	MARV entry inh	SARS PLP yeast
NC(=O)C1CCCN(C(=O)Nc2cccc3ccccc23)C1 (stereo not drawn)	8%	-64*	-11%	15%	19%	-2%
COC(=O)c1cc2occc2n1Cc1ccc(F)cc1Cl	·	-21	-16%	·	6%[46.1 µM]	·
CC(C)c1cccc(-c2csc(C(C)(O)c3ccncc3)n2)c1 (stereo not drawn)	·	-77*	?	·	·	·
COc1ccc(-c2nc3ccccc3n2Cc2ccc(C(C)C)cc2)cc1	·	-73*	-30%	0%[46.1 µM]	?	·
Cc1ccc2[nH]c(CN3CCC(CO)(CC4CCCCO4)CC3)c(C)c2c1 (stereo not drawn)	-15%	-70*	-20%	5µM*	?	0%
COCCCn1c(=N)c(C(N)=S)cc2c(=O)n3cccc(C)c3nc21	?	?	-13%	-1%	?	·
COc1ccc(C(C)=O)cc1COC(=O)c1cnc(Cl)c(Cl)c1	11µM*	71	?	·	-1%[46.1 µM]	-3%
CCCOc1ccc(C(=O)Nc2cccc(-c3nc4ccccc4[nH]3)c2)cc1	·	-88*	?	-17%[46.1 µM]	1%[46.1 µM]	·
O=C(CCl)Nc1ccc2c(c1)OCO2	?	-61*	?	?	?	28%
COc1ccc(-c2nc3ccccc3n2Cc2ccc(C)cc2)cc1	?	-33	10%	1%	9%[46.1 µM]	·
O=C(NC1CCCC1)C(c1ccncc1)N(Cc1ccco1)C(=O)c1ccc(-c2ccccc2)[nH]1 (stereo not drawn)	-23%	69	13%	·	10µM*	-7%
Cc1nc2ccccc2n1-c1nc(-c2ccco2)cc(C(F)(F)F)n1	3.2µM*	-104*	-6%	?	?	1%
COc1cc(/C=C/c2ccc3cccc(O)c3n2)cc(Cl)c1OC	?	-37	-10%	?	4.5µM*	-1%
CC(=NNc1ccc2ccccc2n1)c1ccccn1	·	-101*	·	·	·	·
O=C(O)c1cccc2c1C(=O)c1cc([N+](=O)[O-])cc([N+](=O)[O-])c1-2	·	74	-4%	·	·	·
CCOC(=O)N1CCC(NC(=O)CSCc2nc(-c3ccc(OCC)cc3)oc2C)CC1	?	?	?	·	·	-2%
COc1ccc(C2=NCCn3c2c2ccc(OC)cc2[n+]3[O-])cc1	·	32	·	·	·	·
COc1ccc(-c2sc3cc4c(cc3c2C#CCO)OCO4)cc1	11µM*	-16	-25%	·	·	-2%
CCOC(=O)N1CCN(C(=O)c2ccc(N(C)S(=O)(=O)c3ccc(C)cc3)cc2)CC1	14µM*	-19	-21%	·	·	4%
COc1ccc(N(Cc2ccccc2)S(=O)(=O)c2cccc(C(=O)Nc3ncccc3C)c2)cc1	?	6	-5%	·	·	4%
O=C(/C=C/c1cccc(F)c1)NCCCn1ccnc1	30%	-3	20%	?	10%	-1%
Cc1ccc(C(=O)C2=C(O)C(=O)N(c3ncccn3)C2c2ccccc2F)o1 (stereo not drawn)	-3%	-32	-5%	·	·	3%
C=CCNc1ncnc2c1[nH]c1ccc(Cl)cc12	?	-97*	?	10µM*	?	0%
O=C(/C=C\c1ccc(O)cc1)c1ccc(O)cc1O	·	·	·	·	10µM*	·
O=c1[nH]c2ccccc2c2ccccc12	14µM*	16	-3%	15%	?	-8%
COc1ccnc(Oc2cccc(C(F)(F)F)c2)c1C(=O)N/C=N/OCc1ccccc1F	11µM*	-11	?	?	?	0%
Cc1nonc1CN(C)C(=O)C1CC12CCN(C(=O)/C=C/c1cccc(Cl)c1)CC2 (stereo not drawn)	·	·	-15%	·	·	·
CC1(c2ccccc2)CC(C)(C)N(C(=O)C2CCCO2)c2ccccc21 (stereo not drawn)	?	-28	·	-7%	18µM*	-41%
CC1CCN(C(=O)Cn2cc(SCC(=O)NCc3ccccc3Cl)c3ccccc32)CC1	·	?	-13%	14%[46.1 µM]	·	·
Nc1nc(SCC(=O)Nc2ccc(Cl)c(S(=O)(=O)N3CCOCC3)c2)n[nH]1	1%	34	-16%	·	·	1%
